From PubChem BioAssay AID588493 (Sanford-Burnham Center for Chemical Genomics, 2011) come the findings set out here.

As usually defined, the inhibition is the relative decrease from the control value, in per cent.

SMILES strings stand for the structures. Out of some 360,000 compounds screened, about 2,100 (0.58%) were called active. Many of the other results were omitted from the sample, so actives are more common in it than they were. Unmarked numbers belong to inactive results.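 Rule for the calls: active = inhibition at 20 µM, scaled to each plate's controls, above about 33% (limit read from the data); inactive = the rest.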

The target in this assay is 26S proteasome non-ATPase regulatory subunit 14 (Homo sapiens) (UniProt O00487). Kind of assay: Rpn11 (PSMD14) deubiquitinase inhibitors, primary screen, biochemical, fluorescence polarization, uHTS (AID 588493). To be noted: human 26S proteasome, Ub4-pepOG fluorescence polarization; at 20 µM; hits give high values; 20S core pre-blocked with epoxomicin. In general terms: Polarisation of emitted light reports the rotation of a fluorescent probe.
26S proteasome non-ATPase regulatory subunit 14 (Homo sapiens), sequence (O00487 whole entry, looked up): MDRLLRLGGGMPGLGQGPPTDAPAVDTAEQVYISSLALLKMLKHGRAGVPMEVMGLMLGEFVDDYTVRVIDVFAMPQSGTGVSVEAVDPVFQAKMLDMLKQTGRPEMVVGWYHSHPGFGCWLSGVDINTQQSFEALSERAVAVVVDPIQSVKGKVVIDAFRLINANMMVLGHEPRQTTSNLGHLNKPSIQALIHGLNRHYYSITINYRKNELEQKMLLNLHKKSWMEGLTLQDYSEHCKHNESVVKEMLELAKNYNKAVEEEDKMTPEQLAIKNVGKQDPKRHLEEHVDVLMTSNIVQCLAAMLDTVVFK
Turning to `CC(C)NC(=O)NC(=O)COC(=O)c1ccc(NC(=O)CC#N)cc1`, the inhibition is -1.1%.

In the case of `Cc1cc2nc(-c3ccco3)c(Cc3cccc(F)c3)n2c(C)c1Br`, the inhibition is 11.6%.

On to `Cc1cc2c(cc1C)N1C(=O)c3cc4ccccc4cc3NC(=O)C1C(=O)N2` (configuration not stated), for which the inhibition is 7%.

As to `C=CCc1cc(S(=O)(=O)c2ccc(O)c(CC=C)c2)ccc1O`, the inhibition is -1.3%.

For `CC(C)CC(NC(=O)C1CCCN1C(=O)[C@@H](C)NC(=O)OCc1ccccc1)C(=O)NCC(N)=O` (some centres not stated), the inhibition was -2.1%.

For `COc1ccc(NC(=O)CNC(=O)Cn2ccc3ccccc3c2=O)c(OC)c1`, the inhibition was -3.8%.

Take `O=C1NC(=O)C2C1C(c1ccc([N+](=O)[O-])cc1)=NN2Cc1ccccc1` (configuration not stated): the inhibition was 50.8% (active).

In the case of `CCOc1cc(/C=C2\SC(N3CCCCC3)=NC2=O)ccc1O`, the inhibition was 46.9% (active).

Consider `O=C(OCc1cc2ccccc2[nH]c1=O)c1cccnc1`, for which the inhibition is 93.5% (active).

Take `COCCCn1c(CCC(=O)O)ccc1-c1ccc(F)cc1`: the inhibition is 6.6%.

Take `COc1ccc(Cc2cc(-c3ccc(F)cc3)n[nH]c2=O)cc1`: the inhibition is -2%.

On to `NC(=O)COc1ccc(/C=N/NC(=O)C2CCCN2S(=O)(=O)c2ccc(Cl)cc2)cc1` (configuration not stated), for which the inhibition is -4.1%.

For `CCN1CCN(c2cc3nc(C)n(Cc4ccccc4)c(=O)c3cc2NC(=O)c2ccccc2F)CC1`, the inhibition was 47.3% (active).

In the case of `O=C(OCC(=O)N1CCOCC1)c1ccc(N2CCOCC2)c([N+](=O)[O-])c1`, the inhibition is 1.7%.

As for `CN(Cc1ccccc1F)c1cc2c(c3c1ccn3C)C1CCC2O1` (configuration not stated), the inhibition is 7.9%.

Consider `O=C(c1cccnc1)N(c1cc2sc(=O)oc2c2ccccc12)S(=O)(=O)c1ccccc1`, for which the inhibition was 2.8%.

On to `COCCCN1C(=O)c2ccc(C(=O)OCC(=O)NCc3ccccc3OC)cc2C1=O`, for which the inhibition was 3.9%.

For the compound `CC(=O)c1sc(N/N=C/c2ccc(C(C)C)cc2)nc1C`, the inhibition is 42.3% (active).

With `C=CC1=C(C(=O)O)N2C(=O)[C@@H](NC(=O)/C(=N/OCC(=O)O)c3csc(N)n3)[C@H]2SC1`, the inhibition is 45.1% (active).

With `Nc1nonc1-n1nnc(C(=O)N/N=C/c2cc(Br)ccc2O)c1CSC1=NCCS1`, the inhibition is 43.6% (active).

As to `CC(=O)N1c2ccccc2N(Cc2ccc([N+](=O)[O-])cc2)C(=O)C1(C)C`, the inhibition was -1.8%.

In the case of `COc1ccc(N(CCC(=O)NCCc2ccccc2)S(=O)(=O)c2ccc(C)cc2C)cc1`, the inhibition was 3.7%.

For the compound `Cc1c(N=Nc2ccc(N(C)C)cc2)c(=O)n(-c2ccccc2)n1C`, the inhibition was 67.4% (active).

On to `Cc1nc2nc(COc3ccccc3)[nH]n2c(=O)c1C`, for which the inhibition is 3.7%.

With `COc1cccc2c1OCC1COc3c(c(=O)n(C)c(=O)n3C)C21` (configuration not stated), the inhibition was -1.5%.

In the case of `O=c1c2ccccc2ncn1CCc1ccncc1`, the inhibition was 1.2%.

For `CC1CCCCC1NC(=O)CCS(=O)(=O)c1cccc2nonc12` (configuration not stated), the inhibition is -3.4%.

For the compound `COc1ccc(C(=O)NCc2ccc(Cl)cc2)cc1S(=O)(=O)N1CCCC1`, the inhibition is -4.5%.

Consider `COc1ccc(S(=O)(=O)N(C)C[C@H]2OCc3cnnn3CCCC(=O)N([C@H](C)CO)C[C@H]2C)cc1`, for which the inhibition is -6.2%.

Consider `O=C1Nc2ccc(Br)cc2/C1=N/N=C/C1=C(N2CCOCC2)C(=C\c2ccccc2)/CC1`, for which the inhibition is 8%.

With `Cc1nc2ccccc2n1C(=O)N1CCOCC1`, the inhibition is 58.5% (active).

Regarding `COc1ccc(NC(=O)C(CC(C)C)NS(=O)(=O)c2ccc3c(c2)CCN3C(C)=O)cc1OC` (configuration not stated), the inhibition is 6.4%.

For the compound `CC1(C(=O)NS(=O)(=O)c2ccccc2)CCN1C(=O)C1CCCCC1` (configuration not stated), the inhibition was -2.7%.

Take `COc1cccc(CN(C)CC(=O)Nc2sc3c(c2C#N)CCC3)c1`: the inhibition is 18%.

With `Cc1ccc(C2CCN(C(=S)Nc3cccc(Cl)c3)C2)cc1` (configuration not stated), the inhibition was -2.1%.

Regarding `COc1cccc(/C=C(/CC(=O)Nc2ccc(N3CCOCC3)cc2)c2nc3ccccc3s2)c1`, the inhibition is 41.7% (active).

On to `COC(=O)[C@H](C(C)C)n1c(C)c(C(C)=O)c(C(C)=O)c1C`, for which the inhibition was 3.5%.

For the compound `COC(=O)c1ccc(C(=O)OC)c(NC(=S)N2CCN(c3ccc(F)cc3)CC2)c1`, the inhibition was -2.6%.

On to `Cc1cc(/C=C2/SC(=O)N(CC(=O)N3CCCC3)C2=O)ccc1N1CCOCC1`, for which the inhibition was 59.6% (active).

For `COCCCNC(=S)NCCNc1nc2cc(C)c(C)cc2cc1C#N`, the inhibition was -1.6%.

For the compound `CC(=O)c1sc(NC(=O)C2=NN(c3ccccc3)C(=O)CC2)nc1C`, the inhibition is 1.1%.

Consider `Cc1ccc2[nH]c(C(=O)O)c(NC(=O)c3ccccc3[N+](=O)[O-])c2c1`, for which the inhibition was 3.4%.

Take `O=C(Nc1ccc(-c2cscn2)cc1)C1CCCN(Cc2ccc(CO)o2)C1` (configuration not stated): the inhibition is -1.3%.

`CCOC(=O)NN1C(=O)c2ccccc2NC1c1ccccc1O` (configuration not stated): the inhibition is -5.9%.

With `CC(C)CC1C(=O)N(Cc2cn(Cc3ccco3)nn2)CCS(=O)(=O)N1Cc1ccc(-c2ccc(Cl)c(Cl)c2)cc1` (configuration not stated), the inhibition is 59.9% (active).

Take `S=C(NCCCc1ccccc1)Nc1ccc(Br)cc1`: the inhibition is 1%.

As for `Cc1cc(C)nc(NC2=NCC(=O)N2c2ccc(Cl)cc2)n1`, the inhibition is 4.1%.

`CCOC(=O)c1ccc2c(c1)nc(SCC(=O)NC(C)C)n2CC`: the inhibition is -1.6%.

With `Cn1cnnc1SCC(=O)Nc1ccc(N2CCOCC2)cc1`, the inhibition was 7.5%.

Turning to `CS(=O)(=O)c1ccc(C(=O)OCC(=O)NNC(=O)COc2ccc(Cl)cc2)cc1`, the inhibition was 22.5%.

As for `CCc1ccc(NC(=O)CS(=O)CC(=O)N2CCN(c3ccccc3F)CC2)cc1` (configuration not stated), the inhibition was 0.4%.

As to `N#CC(C(=O)c1ccc(S(=O)(=O)N2CCCCCC2)cc1)c1nc2ccccc2[nH]1` (configuration not stated), the inhibition was 13.9%.

Take `COc1cccc(CN2C(=O)CCC2(C)C(=O)NC2CCCCCC2)c1` (configuration not stated): the inhibition is 3.5%.

Consider `O=C(CNC(=O)c1cccnc1)N/N=C/c1cc(Br)c(O)c(Br)c1`, for which the inhibition was -14.1%.

In the case of `Cc1cc(OCC(=O)N(C)c2c(N)n(Cc3ccccc3)c(=O)[nH]c2=O)c(C(C)C)cc1Cl`, the inhibition was -1.8%.

On to `COc1ccc(NC(=S)N2CCC(NC(=O)c3cccc(F)c3)CC2)cc1`, for which the inhibition is 6.4%.

As for `Cc1cc(OCC(=O)NCC(O)c2ccccc2)c2c(C)c(C)c(=O)oc2c1` (configuration not stated), the inhibition is -2.1%.

Turning to `O=C(NCc1nnnn1-c1ccc(Cl)cc1)c1ccc([N+](=O)[O-])o1`, the inhibition is -0.3%.

In the case of `CC(C)Cn1c(=O)c2ccccc2n2c(CCC(=O)NCc3ccccn3)nnc12`, the inhibition is 4.1%.

As to `O=C(OCCOCn1cc(Br)c(=O)[nH]c1=O)c1ccccc1`, the inhibition was 0.6%.

In the case of `COc1ccc2[nH]c3c(C)c4cc[n+](C)cc4c(C)c3c2c1`, the inhibition is 88.8% (active).

Consider `O=[N+]([O-])c1ccc(C(S(=O)(=O)Cc2ccccc2)S(=O)(=O)Cc2ccccc2)cc1`, for which the inhibition is -4%.

With `CC(C)(C)NC(=O)CSc1nnc(NC(=O)CCc2ccccc2)s1`, the inhibition was 2.2%.

On to `O=C(NNc1c2ccccc2nc2ccccc12)c1cc2ccccc2cc1O`, for which the inhibition is -5.5%.

As to `Cc1ccc(C(=O)N2CCCC2)c(F)c1F`, the inhibition is -4.7%.

`CC(C)C1N=C2c3ccccc3N=C(SCC(=O)c3ccc(O)c(O)c3)N2C1=O` (configuration not stated): the inhibition is -6.6%.

Regarding `CCOC(=O)c1cc(-c2sc(NC(=O)c3ccccc3)nc2C)n(Cc2ccccc2)n1`, the inhibition is 5.8%.

Regarding `CCOC(=O)N1CCC(NC(=O)C(NS(=O)(=O)c2ccc3c(c2)CCN3C(=O)CC)C(C)C)CC1` (configuration not stated), the inhibition was 46.5% (active).

On to `CCn1c(/C=N/NC(=O)c2ccc(OC)cc2)nc2ccccc21`, for which the inhibition was -5.8%.

On to `CC(C)Cn1c(CCC(=O)O)ccc1-c1cccs1`, for which the inhibition is 39.7% (active).

`NC(=NC(=O)c1ccccc1)C1=C(O)CCC1=O`: the inhibition is -7.5%.

Regarding `C=CCNC(=O)C1CC=CCC1C(=O)O` (configuration not stated), the inhibition is 3.6%.

Take `Cc1c(OC(C)C(=O)N[C@@H](Cc2ccccc2)C(=O)O)ccc2c3c(c(=O)oc12)CCCC3` (some centres not stated): the inhibition is -4.9%.

`C=CCn1c(SCC(=O)NCc2ccccc2)nnc1-c1cc(Br)ccc1O`: the inhibition was 37.3% (active).

Consider `Cc1ccc(Nc2nc(N)nc(CSc3nnc(C)s3)n2)cc1`, for which the inhibition was -0.4%.

As to `O=C(NCc1ccccc1)[C@H]1C[C@@H]1[C@H](NP(=O)(c1ccccc1)c1ccccc1)c1ccccc1`, the inhibition was 9.5%.

Consider `Cc1ccc(CSCC2Nc3ccc(C(=O)N4CCN(c5ccc(F)cc5)CC4)cc3NC2=O)cc1` (configuration not stated), for which the inhibition is 109% (active).

For `Cc1ccc2[nH]c(=O)c(COC(=O)c3ccccn3)cc2c1`, the inhibition was -5.9%.

With `Cc1ccc(NC(=O)CN2CCc3ccccc3C2)cc1C`, the inhibition is 7.2%.

As for `CSc1ccccc1NC(=O)C(C)N1C(=O)c2ccccc2S1(=O)=O` (configuration not stated), the inhibition was -7.1%.

Regarding `Cc1cc(OCCOc2cccc3cccnc23)c(C)cc1Cl`, the inhibition was -1.8%.

In the case of `CC(=O)Oc1cc2c(C(=O)NCCN3CCOCC3)c(C)oc2c2ccccc12`, the inhibition was -0.1%.

As to `COCc1c(C(=O)N/N=C\c2cccnc2)nnn1-c1nonc1N`, the inhibition was -1.2%.

In the case of `Cc1ccc(CCNC(=O)CN2C(=O)CSc3ccc(S(=O)(=O)N4CCOCC4)cc32)cc1`, the inhibition is -1.8%.

On to `CCOC(=O)CSc1nnc(CNC(=O)Cc2ccccc2)n1-c1ccccc1OC`, for which the inhibition is 0.1%.

Consider `COc1ccc(Cl)cc1NC(=O)CCS(=O)(=O)c1ccc(Br)cc1`, for which the inhibition is 80.4% (active).

`COc1cccc(NC(=O)C(C)Oc2ccccc2)c1` (configuration not stated): the inhibition is 112% (active).

For `COc1cc(/C=N/NC(=O)c2cccnc2)ccc1OC(=O)c1cccc(Br)c1`, the inhibition was -13.5%.

Regarding `CC1(c2ccccc2)NC(=O)N(CC(=O)N2CC(=O)Nc3ccccc32)C1=O` (configuration not stated), the inhibition was -0.8%.

Take `CCOC(=O)C1(CC2CCCCO2)CCN(Cc2nc(-c3cccs3)oc2C)CC1` (configuration not stated): the inhibition is 4%.

On to `Cc1nc(N)sc1N=Nc1c(C)n(C)n(-c2ccccc2)c1=O`, for which the inhibition is 8.3%.

As for `Cc1ccc(NC(=O)CN(C)Cc2ccc(F)cc2)c([N+](=O)[O-])c1`, the inhibition is -8.1%.
